A selection: hits, their analogues and other compounds. The true share with any hit is near 1.2%.
Akt phos inh: HTS Assay for Inhibitors of Akt Phophorylation: Primary Screen. Neuro2A IGF-stimulated pAkt S473 HTRF, 20 min; active compounds read low. activity change, % for hits at 50 µM. actives 0.32% (n = 360,000); in the data active = activity change below about -80%; inconclusive = mostly about -51% to -80%; also: % is scaled to controls: 0 for no effect and ±100 for the full control effect
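Neuro2A cells in DMEM with 0.5% FBS, overnight at 37 deg C, given compound at single 50 µM final, then IGF (6 nM final) for 20 min at 37 deg C. Lysed; phospho-Akt Ser473 by HTRF after 24 h, 665/615 ratio.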
RXFP1 agonist: qHTS Assay for Agonists of the Relaxin Receptor RXFP1; HEK293T-RXFP1 cAMP TR-FRET, 30 min; response scale: percent of porcine relaxin response, buffer zero; Potency, µM (doses to about 57.5 µM), for inactives: top-dose activation, actives largely listed as activators; actives 0.3% (n = 370,000); AID 2676, 2010; active = well fitted activation curve with a large enough effect; inconclusive = small, poorly fitted or top-dose-only effect; also: potency is read from the fitted curve at half-maximal effect; % is scaled to controls: 0 for no effect and ±100 for the full control effect; nearly all actives have a fitted effect of over 60% in size
Target sequence (Q9HBX9 whole entry, looked up): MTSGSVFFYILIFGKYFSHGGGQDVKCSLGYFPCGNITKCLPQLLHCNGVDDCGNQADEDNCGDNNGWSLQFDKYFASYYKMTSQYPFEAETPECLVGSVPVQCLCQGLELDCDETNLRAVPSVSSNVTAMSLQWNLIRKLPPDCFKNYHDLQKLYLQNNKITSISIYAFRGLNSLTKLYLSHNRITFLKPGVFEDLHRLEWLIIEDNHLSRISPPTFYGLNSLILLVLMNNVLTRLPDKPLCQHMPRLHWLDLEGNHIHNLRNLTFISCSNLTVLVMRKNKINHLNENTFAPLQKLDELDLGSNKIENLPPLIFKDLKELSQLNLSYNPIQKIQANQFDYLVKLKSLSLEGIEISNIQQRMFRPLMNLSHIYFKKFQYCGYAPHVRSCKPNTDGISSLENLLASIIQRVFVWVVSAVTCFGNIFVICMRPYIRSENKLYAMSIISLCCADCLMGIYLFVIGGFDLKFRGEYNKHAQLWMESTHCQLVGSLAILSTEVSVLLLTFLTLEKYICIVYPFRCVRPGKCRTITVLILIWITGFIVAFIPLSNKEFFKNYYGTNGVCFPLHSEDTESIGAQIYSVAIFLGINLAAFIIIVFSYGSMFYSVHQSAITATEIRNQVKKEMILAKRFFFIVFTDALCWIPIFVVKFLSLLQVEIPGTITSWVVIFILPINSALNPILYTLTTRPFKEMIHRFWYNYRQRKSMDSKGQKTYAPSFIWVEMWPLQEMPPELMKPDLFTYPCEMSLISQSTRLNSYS
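Agonist response is measured as cAMP accumulation in an RXFP1-transfected HEK293T line under PDE4 inhibition. Values are scaled between buffer-only and 29 nM porcine relaxin, and EC50s come from standard Hill equation fits.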
RXFP1 antag: qHTS Assay for Antagonists of the Relaxin Receptor RXFP1. Relaxin receptor 1 (Homo sapiens), Q9HBX9. HEK293-RXFP1, relaxin-stimulated cAMP HTRF, 30 min; active compounds read low. activity change, negative = inhibition, % at 57.5 µM. actives 0.59% (n = 350,000);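 active = activity change of -60% or lower, but not beyond a set lower limit; inconclusive = change between -60% and -40%, or beyond the set limit; inactive = change above -40%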; also: % is scaled to controls: 0 for no effect and ±100 for the full control effect
gsp antag: qHTS for Antagonists of gsp, the Etiologic Mutation Responsible for Fibrous Dysplasia/McCune-Albright Syndrome: qHTS. actives 0.4% (n = 340,000). AID 624288, 2012. gsp-mutant cells, cAMP HTRF, 30 min. Potency, µM (titrated, usually from 76.9 µM), without a hit: at the top dose activity change, negative = inhibition, most hits filed as inhibitors; calls by dose curve; cell line not stated here;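 also: intracellular cAMP measured with PDE inhibitor Ro 20-1724 present during compound exposure; potency is read from the fitted curve at half-maximal effect; % is scaled to controls: 0 for no effect and ±100 for the full control effect; nearly all actives have a fitted effect of over 65% in size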
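Cells in G418 medium, seeded 16-24 h, 37C; buffer exchange to DPBS + 1 mM CaCl2, 0.5 mM MgCl2, 0.05% BSA; cpds in DMSO + […] (300 uM stock), 30 min 37C; HTRF cAMP detection.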
gsp agonist: qHTS for Agonist of gsp, the Etiologic Mutation Responsible for Fibrous Dysplasia/McCune-Albright Syndrome: qHTS; gsp mutant cells, cAMP HTRF, 30 min; Potency, µM (titrated, usually from 76.9 µM), without a hit: at the highest dose activation (cAMP increase), usual class: activators; actives 0.13% (n = 340,000); AID 624287, 2012; active = well fitted activation curve with a large enough effect; inconclusive = small, poorly fitted or top-dose-only effect, or another doubt; inactive = no such curve, though single readings can be large or run the other way; cell line not stated here;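 also: phosphodiesterase inhibitor Ro 20-1724 added with compounds to block cAMP breakdown; potency is read from the fitted curve at half-maximal effect; nearly all actives have a fitted effect of over 60% in size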
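Cells in DMEM/10% FBS with G418 were pretreated with compounds in DMSO plus […] (300 uM stock) for 30 min at 37C. cAMP was measured by HTRF (cAMP-d2 plus anti-cAMP antibody-K) after 30 min at room temperature.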
* marks the source's active call; other numbers are inactive results; [ ] = another dose, or the depositor's remark.

What do the screens show for `Cc1cc(-n2ccnc(NCCc3ccc(S(N)(=O)=O)cc3)c2=O)ccc1Br`?
RXFP1 agonist: 0.1%

What do the screens show for `CCc1cc2c(=O)n(-c3ccccc3)c(SCC(N)=O)nc2s1`?
Akt phos inh: inactive; RXFP1 agonist: 0.3%; RXFP1 antag: -11.1; gsp antag: 7.08µM*; gsp agonist: 6.5%

What do the screens show for `COc1cccc(CN2C(=O)C(C)N(C(=O)c3c(F)cccc3F)c3ccccc32)c1` (centres undefined)?
Akt phos inh: inactive; RXFP1 agonist: 2.6%; RXFP1 antag: -2.7; gsp antag: 35.5µM*; gsp agonist: -19.0%

What do the screens show for `CC1CCN(S(=O)(=O)c2ccc3nc(NCc4ccccc4)ccc3c2)CC1`?
RXFP1 agonist: -0.7%; RXFP1 antag: 2.1

How did O=C(Nc1ccc(Oc2ccccc2)cc1)c1ccc(F)c(S(=O)(=O)N2CCN(c3ccccc3F)CC2)c1 do in these assays?
RXFP1 agonist: 0.3%; RXFP1 antag: -10.9

Results for Cc1ccccc1NC(=O)c1cc(=O)c2ccccc2o1 ?
Akt phos inh: -109.8%*; RXFP1 agonist: 0.9%; RXFP1 antag: -1.8; gsp antag: -5.9%; gsp agonist: -28.6%

Results for CC(C)CCN(Cc1ccco1)C(=O)c1cc2c(Cl)nc3ccccc3c2s1 ?
RXFP1 agonist: 0.8%

What do the screens show for `COC(=O)C1=C(C)C(c2ccc(OC)cc2OC)NC(=O)N1` (centres undefined)?
Akt phos inh: -117.4%*; RXFP1 agonist: 0.3%; RXFP1 antag: -4.1; gsp antag: 10.7%; gsp agonist: 4.8%

What do the screens show for `CN(CC(=O)Nc1nc2ccccc2s1)S(=O)(=O)c1ccc(Br)cc1`?
Akt phos inh: inactive; RXFP1 agonist: -5.8%; RXFP1 antag: -35.4; gsp antag: 39.8µM*; gsp agonist: -9.6%

Results for Cc1c(C)c2c(c(C)c1O)CCC(C)(COc1ccc(CC3SC(=O)NC3=O)cc1)O2 (centres undefined) ?
RXFP1 antag: -74.8*

Results for CC(C)c1ccc(N2C(=O)[C@@H]3Cc4ccccc4CN3C2=O)cc1 ?
Akt phos inh: -108.3%*; RXFP1 agonist: -1.3%; RXFP1 antag: -4.9; gsp antag: 21.4%; gsp agonist: -22.0%

Results for COc1cc(NC(=O)CCc2nnc3ccc(N4CCN(c5cccc(OC)c5)CC4)nn23)cc(OC)c1 ?
Akt phos inh: inactive; RXFP1 agonist: 15.8µM*; RXFP1 antag: 4.0; gsp antag: 10.3%; gsp agonist: inconclusive

Results for CC1(C)CC(=O)C2=C(C1)c1c(ccc3ccccc13)NC2c1cc([N+](=O)[O-])cc([N+](=O)[O-])c1O (centres undefined) ?
Akt phos inh: inactive; RXFP1 agonist: 0.2%; RXFP1 antag: -72.3*; gsp antag: 31.6µM*; gsp agonist: -10.1%[15.4 µM]

Results for COc1ccccc1N1CCN(C(=O)c2cccc(S(=O)(=O)N3c4ccccc4CC3C)c2)CC1 (centres undefined) ?
Akt phos inh: inactive; RXFP1 antag: -2.6; gsp antag: 31.6µM*; gsp agonist: 11.0%

What do the screens show for `CC(=O)c1cccc(Nc2nc(=O)c3cccnc3s2)c1`?
Akt phos inh: inactive; RXFP1 agonist: 9.5%; RXFP1 antag: -0.6; gsp antag: 4.0%; gsp agonist: inconclusive

What do the screens show for `O=C(Cc1ccc(Br)c2ccccc12)N/N=C/c1ccccn1`?
Akt phos inh: inactive; RXFP1 agonist: -2.4%; RXFP1 antag: inconclusive; gsp antag: 25.1µM*; gsp agonist: -15.1%[15.4 µM]

Results for CCOc1cc(/C=C(\C#N)C(=O)Nc2cccc(C(=O)O)c2)ccc1OCc1ccccc1Cl ?
Akt phos inh: inactive; RXFP1 agonist: -1.2%; RXFP1 antag: -10.5; gsp antag: inconclusive; gsp agonist: -20.8%

Results for CC(C)C(NC(=O)Cc1ccccc1)C(=O)N1CCN(c2cccc(Cl)c2)CC1 (centres undefined) ?
Akt phos inh: inactive; RXFP1 agonist: 0.6%; RXFP1 antag: 4.8; gsp antag: 28.2µM*; gsp agonist: 10.4%

How did Cc1ccc(OCc2nnc(NC(=O)c3cccnc3)s2)cc1 do in these assays?
Akt phos inh: inactive; RXFP1 agonist: 0.0%; RXFP1 antag: -1.5; gsp antag: 7.94µM*; gsp agonist: -1.0%

Results for O=C(/C=C/c1cccc2ccccc12)c1ccncc1 ?
Akt phos inh: inactive; RXFP1 agonist: 0.6%; RXFP1 antag: -71.3*; gsp antag: 7.3%; gsp agonist: -34.3%

What do the screens show for `Clc1ccc(-n2ncc3c(N4CCCCCC4)ncnc32)cc1`?
Akt phos inh: inactive; RXFP1 agonist: 0.2%; gsp antag: -5.2%; gsp agonist: -24.2%

What do the screens show for `O=C(Nc1ccc(Nc2ccccc2)cc1)c1ccc(Br)o1`?
Akt phos inh: inactive; RXFP1 agonist: -0.6%; RXFP1 antag: -68.1*; gsp antag: inconclusive; gsp agonist: 5.7%

What do the screens show for `C(=C\c1ccccc1)/C=N/Nc1nc(N2CCOCC2)nc(N2CCOCC2)n1`?
Akt phos inh: inactive; RXFP1 agonist: 1.2%; RXFP1 antag: -3.8; gsp antag: -6.6%; gsp agonist: -29.6%

How did Cc1ccc(Cl)cc1N1CCN(C(=O)c2ccc(C)c(-n3c(C)nc4cccnc43)c2)CC1 do in these assays?
RXFP1 agonist: -0.7%; RXFP1 antag: -64.3*

What do the screens show for `Cc1ccc(OCC(=O)Nc2ccccc2C(=O)OCc2cc(=O)n3nc(C4CC4)sc3n2)cc1`?
RXFP1 agonist: 2.0%; RXFP1 antag: -8.2

What do the screens show for `CC(=O)Nc1cc(C(=O)N2CCCC2)ccc1Sc1ccc(Cl)cc1`?
Akt phos inh: inactive; RXFP1 agonist: 0.0%; RXFP1 antag: 1.4; gsp antag: 11.2µM*; gsp agonist: 18.4%

What do the screens show for `CCCCOc1ccc(C(=O)Nc2ccc3c(c2)CCCN3C(=O)c2cccs2)cc1`?
RXFP1 agonist: 2.9%; RXFP1 antag: -8.4

Results for Cn1c(O)c(/C=C2\C=Nc3ccccc32)sc1=Nc1ccc(C(=O)O)cc1 ?
Akt phos inh: inactive; RXFP1 agonist: 0.3%; RXFP1 antag: -16.3; gsp antag: -10.2%; gsp agonist: -0.8%

How did CSCCC(NC(=O)c1cc(C)oc1C)C(=O)O (centres undefined) do in these assays?
RXFP1 agonist: -1.6%; RXFP1 antag: -2.5; gsp antag: 3.8%; gsp agonist: inconclusive

High-throughput results deposited in PubChem BioAssay by National Center for Advancing Translational Sciences (NCATS).
